{"source": "PubChem BioAssay (NCATS)", "note": "Inconclusive results are not listed. Active and inactive are the calls of the source. The call rests on the fitted dose curve; in most records, active means well fitted inhibition curve with a large enough effect; inconclusive means small, poorly fitted or top-dose-only effect; inactive means flat fitted curve, though single readings scatter."}
{"test_system": "not listed separately", "assay": "qHTS Assay for Lipid Storage Modulators (AID 1519)", "details": "Drosophila S3 cells, BODIPY lipid droplet/cell ratio, laser cytometry; measured here: lipid channel max response; cells loaded with oleic acid", "procedure,_shortened": "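Cells seeded at 5,000 per well were treated with compounds over a concentration series and loaded with oleic acid (400 uM, as added). Lipid droplet fluorescence (488 nm excitation, 500-530 nm channel) was read by laser-scanning cytometry and normalized to 20 uM Triacsin C.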", "units": {"max response": "%"}}
{"smiles": "COc1ccccc1CNc1cc(-c2c(C)noc2C)ncn1", "max response": 41.7}
{"smiles": "Cn1c(=O)c(-c2ccc(Cl)cc2)nc2cnc(N3CCOCC3)nc21", "max response": 17.6}
{"smiles": "COc1ncc2nc(C)c(=O)n(C3CC3)c2n1", "max response": 29.7}
{"smiles": "Cc1noc(C)c1-c1ccc2ncnc(N3CCN(C)CC3)c2c1", "max response": 4.95}
{"smiles": "CN(C)c1ccc(-c2ccc3ncnc(-n4ccnc4)c3c2)cc1", "max response": 9.84}
{"smiles": "O=c1cnc2cncnc2n1Cc1ccccc1Cl", "max response": -10.1}
{"smiles": "CCNc1ncc2ncc(=O)n(CCOC)c2n1", "max response": 22.5}
{"smiles": "COc1ccccc1-c1cncnc1NCCNC(C)=O", "max response": 19}
{"molecular_target": "Dual specificity protein kinase CLK4 (Homo sapiens) (UniProt Q9HAZ1)", "sequence (Q9HAZ1 whole entry, looked up)": "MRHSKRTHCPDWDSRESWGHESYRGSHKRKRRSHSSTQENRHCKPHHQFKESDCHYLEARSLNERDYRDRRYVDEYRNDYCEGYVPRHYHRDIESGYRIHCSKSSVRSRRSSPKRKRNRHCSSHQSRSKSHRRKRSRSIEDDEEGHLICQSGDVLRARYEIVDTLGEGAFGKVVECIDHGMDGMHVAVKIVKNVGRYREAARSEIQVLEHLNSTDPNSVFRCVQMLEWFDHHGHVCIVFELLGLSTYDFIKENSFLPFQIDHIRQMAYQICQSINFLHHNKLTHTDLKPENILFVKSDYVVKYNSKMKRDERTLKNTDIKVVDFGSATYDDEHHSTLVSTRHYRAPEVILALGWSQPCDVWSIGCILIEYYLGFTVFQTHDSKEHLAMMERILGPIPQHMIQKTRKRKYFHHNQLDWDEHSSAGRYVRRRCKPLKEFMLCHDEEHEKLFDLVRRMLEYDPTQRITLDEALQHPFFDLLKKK", "assay": "qHTS Assay for Inhibitors of CDC-like Kinase 4 (Kinase-Glo Assay) (AID 1770); further: nearly all actives have a fitted effect of over 65% in size; further: potency means the concentration at half of the fitted maximal effect", "details": "recombinant Clk4, Kinase-Glo ATP depletion luminescence; series mostly up to 66.7 µM", "procedure,_shortened": "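Clk4 25 nM, RS peptide 100 uM, ATP 1 uM, pH 7.5 Tris, 10 mM MgCl2, 2.5 mM DTT; 4.5 h RT; ATP depletion read by Kinase-Glo luminescence.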"}
{"smiles": "Clc1ccccc1-c1ccc2ncnc(N3CCNCC3)c2c1", "Potency": "15.8 µM (active)"}
{"smiles": "CCNc1ncc2nc(-c3cccs3)c(=O)n(C)c2n1", "Potency": "inactive"}
{"smiles": "COCCn1c(=O)c(-c2cn(C)c3ccccc23)nc2cnc(N3CCOCC3)nc21", "Potency": "inactive"}
{"smiles": "CN(C)c1ccc(-c2cc(Nc3ccc(F)cc3)ncn2)cc1", "Potency": "11.2 µM (active)"}
{"smiles": "COc1ncc2nc(-c3cccs3)c(=O)n(CCc3ccccc3)c2n1", "Potency": "inactive"}
{"smiles": "COc1ncc2nc(-c3ccccc3)c(=O)n(-c3ccccc3)c2n1", "Potency": "inactive"}
{"smiles": "Cc1noc(C)c1-c1nccc(N2CCOCC2)n1", "Potency": "14.1 µM (active)"}
{"smiles": "FC(F)(F)c1ccccc1-c1cc(NCc2ccccc2)ncn1", "Potency": "inactive"}
{"smiles": "Cn1c(=O)c(-c2ccc(Cl)cc2)nc2cnc(Nc3ccccc3)nc21", "Potency": "inactive"}
{"smiles": "COc1ccc(Oc2ncc3nc(-c4ccc(Cl)cc4)c(=O)n(C[C@H]4CCCO4)c3n2)cc1", "Potency": "inactive"}
{"smiles": "COc1cccc(Nc2ncc3nc(C)c(=O)n(C4CC4)c3n2)c1", "Potency": "12.6 µM (active)"}
{"smiles": "COc1cccc(Cn2c(=O)c(-c3cc(F)cc(F)c3)nc3cnc(N(C)C)nc32)c1", "Potency": "inactive"}
{"smiles": "CNc1nc(-c2ccc3c(c2)OCO3)nc2ccccc12", "Potency": "14.1 µM (active)"}
{"smiles": "COc1cccc(Cn2c(=O)c(C)nc3cnc(OC)nc32)c1", "Potency": "inactive"}
{"smiles": "Cc1nc2cncnc2n(C2CC2)c1=O", "Potency": "inactive"}
{"smiles": "COc1cccc(Cn2c(=O)cnc3cncnc32)c1", "Potency": "15.8 µM (active)"}
{"smiles": "COCCn1c(=O)c(-c2cc(F)cc(F)c2)nc2cnc(N3CCOCC3)nc21", "Potency": "inactive"}
{"smiles": "CN(C)C(=O)c1ccc(-c2cc(NCc3cccnc3)ncn2)cc1", "Potency": "15.8 µM (active)"}
{"smiles": "Cc1noc(C)c1-c1cc(NCc2cccnc2)ncn1", "Potency": "15.8 µM (active)"}
{"smiles": "CS(=O)(=O)Nc1cccc(-c2ccc3ncnc(NCCN4CCOCC4)c3c2)c1", "Potency": "8.91 µM (active)"}
{"smiles": "COCCn1c(=O)c(C)nc2cnc(N(C)C)nc21", "Potency": "inactive"}
{"smiles": "COc1ccc2[nH]cc(CCNc3ncnc4ccc(-c5cccnc5)cc34)c2c1", "Potency": "2.24 µM (active)"}
{"smiles": "Cn1c(=O)c(-c2cccc(C#N)c2)nc2cnc(Oc3ccccc3)nc21", "Potency": "inactive"}
{"smiles": "O=c1c(-c2cc(F)cc(F)c2)nc2cnc(N3CCOCC3)nc2n1Cc1cccs1", "Potency": "inactive"}
{"smiles": "CNc1ncnc2ccc(-c3ccccc3CN(C)C)cc12", "Potency": "25.1 µM (active)"}
{"smiles": "CN(C)C(=O)c1ccc(-c2cc(Nc3ccccc3)ncn2)cc1", "Potency": "14.1 µM (active)"}
{"smiles": "COc1cccc(Nc2ncc3ncc(=O)n(CCc4ccccc4)c3n2)c1", "Potency": "0.1 µM (active)"}
{"smiles": "O=c1c(-c2ccc(F)cc2)nc2cnc(N3CCNCC3)nc2n1C1CC1", "Potency": "inactive"}
{"smiles": "COc1ccc(-c2nc3cnc(Nc4cccc(OC)c4)nc3n(C[C@H]3CCCO3)c2=O)cc1", "Potency": "inactive"}
{"smiles": "COc1cccc(-c2ccc3ncnc(NCc4ccccc4)c3c2)c1", "Potency": "2 µM (active)"}
{"smiles": "Cc1ccccc1-c1cc(N(C)C)ncn1", "Potency": "inactive"}
{"smiles": "Cc1cccc(CNc2cc(-c3c(C)noc3C)ncn2)c1", "Potency": "15.8 µM (active)"}
{"smiles": "COc1ccccc1CNc1cc(-c2c(C)noc2C)ncn1", "Potency": "15.8 µM (active)"}
{"smiles": "Cn1c(=O)c(-c2ccc(Cl)cc2)nc2cnc(N3CCOCC3)nc21", "Potency": "inactive"}
{"smiles": "COc1ncc2nc(C)c(=O)n(C3CC3)c2n1", "Potency": "inactive"}
{"smiles": "Cc1noc(C)c1-c1ccc2ncnc(N3CCN(C)CC3)c2c1", "Potency": "10 µM (active)"}
{"smiles": "CN(C)c1ccc(-c2ccc3ncnc(-n4ccnc4)c3c2)cc1", "Potency": "3.16 µM (active)"}
{"smiles": "O=c1cnc2cncnc2n1Cc1ccccc1Cl", "Potency": "inactive"}
{"smiles": "CCNc1ncc2ncc(=O)n(CCOC)c2n1", "Potency": "15.8 µM (active)"}
{"smiles": "COc1ccccc1-c1cncnc1NCCNC(C)=O", "Potency": "inactive"}
